From PubChem BioAssay (Tox21)
“And” between values parts separate entries of the source, which are not always exact repeats. Equal values may be shown once. Some structures have more than one record in an assay (separate samples or runs), and their calls can disagree. The source made the active and inactive calls. Where a call stands in place of a potency, no number is given. Calls come from the whole dose curve; as a rule, active = well fitted activation curve with a large enough effect in the repeat runs; inconclusive = weak or mixed curves; inactive = flat fitted curve, though single readings scatter. Starred links: 1 amine or outer side, 2 acyl side, 3 side chain; linkers in the order of their positions; H or OH if unused. Positions of bridges follow the written chain, without caps; N, C: chain ends. Non-standard residues stand in square brackets, D forms with d. Residues, ends and D or L forms follow the SMILES beside them. Chains are numbered I, II in the order given. Actinocin(9to1) = Cc1c2oc3c(C)ccc(C(=O)[*:1])c3nc-2c(C(=O)[*:2])c(N)c1=O; NMeV = CN[C@H](C(=O)O)C(C)C; Sar = CNCC(=O)O

Assay: A CellTox Green Cytotoxicity Assay to monitor cytotoxicity in HEK293 cells - 0 hour (AID 1224869); note: nearly all actives have a fitted effect of over 50% in size
Details: CellTox Green fluorescence; series mostly up to 76.8 µM; cytotoxicity: at the top concentration
Excerpt: National Center for Advancing Translational Sciences [NCATS]
NIH Chemical Genomics Center [NCGC]
U.S. Environmental Protection Agency [EPA]
National Institutes of Environmental Health Sciences [NIEHS]
National Toxicology Program [NTP]
Cell-based models are critical for drug discovery. Determining the natural cytotoxic effects resulting from test compounds is an essential research activity. A CellTox Green Cytotoxicity Assay to monitor cytotoxicity in real time of continues cell culture during 40 hours of the compound treatment was used to screen Tox21 10K library compounds in Hek293 cells. CellTox Green Cytotoxicity Assay is a nonlytic, homogeneous, biofluorescent method to measure cytotoxicity in cell culture after experimental manipulation. The assay system uses a proprietary asymmetric cyanine dye that is excluded from viable cells but preferentially stains the dead cell's DNA. […] Viable cells produce no appreciable increases in fluorescence. Therefore, the fluorescence signal produced by the binding interaction with dead cell DNA is proportional to cytotoxicity.
The mixture of Hek293 cell suspension and reagents were dispensed at 600cells/6 ul/well in 1536-well tissue culture treated black solid bottom plates using a Multidrop dispenser. After the assay plates were incubated at a 37 C/5% CO2 incubator for 5 hours, 23 nL of compounds dissolved in DMSO, positive and negative controls was transferred to the assay plate by a pintool work station. The plates were incubated at 37 C for 40 hours. The fluorescence intensity were measured at 0h, 8h, 16h, 24h, 32h and 40h time points using ViewLux plate reader during compound treatment.
Potency is the fitted concentration of half-maximal effect.

Compound	cytotoxicity	Potency
CCN(CC)C(=O)Nc1ccc(OCC(O)CNC(C)(C)C)c(C(C)=O)c1 (stereo not given)	0.473% [at 35.3 µM] (inactive)	–
CCN(CC)C(=S)SSC(=S)N(CC)CC	–	inactive
Cc1cccc2n[nH]nc12	–	inactive
c1ccc2n[nH]nc2c1	–	inactive
CCC[C@H](N[C@@H](C)C(=O)N1[C@H](C(=O)O)C[C@@H]2CCCC[C@@H]21)C(=O)OCC	–	inactive
CN1C(=O)c2ccc([N+](=O)[O-])cc2C1=O	-0.691% (inactive)	–
COc1cc(C(=S)N2CCOCC2)ccc1O	1.91% [at 35.3 µM] (inactive)	–
C[N+]1([O-])CCOCC1	-8.5% (inactive)	–
CC(=O)Nc1ccc(C(=O)CCl)cc1	–	inactive
CC(=O)CC(=O)Nc1ccc2[nH]c(=O)[nH]c2c1	-0.0934% (inactive)	–
COc1nc(C)nc(Cl)c1NC1=NCCN1	-6.79% [at 35.3 µM] (inactive)	–
CC(=O)N[C@@H](CS)C(=O)O	–	inactive
O=Cc1ccc(Cl)cc1	1.13% (inactive)	–
O=C(O[C@@H]1Cc2c(O)cc(O)cc2O[C@@H]1c1cc(O)c(O)c(O)c1)c1cc(O)c(O)c(O)c1	–	inactive
NCCO	–	inactive
NC(=Nc1ccccc1)Nc1ccccc1	–	inactive
Nc1cc(S(=O)(=O)O)cc2cc(S(=O)(=O)O)cc(O)c12	–	inactive
C#CC(C)(CC)OC(=O)c1ccccc1C(=O)O (stereo not given)	18.8% [at 35.3 µM] (inactive)	–
Cc1cc(OCCOCC[N+](C)(C)Cc2ccccc2)ccc1C(C)(C)CC(C)(C)C	–	inactive
Cc1scc2c1N(C(=O)CN1CCN(C)CC1)c1ccccc1NC2=O	3.11% [at 35.3 µM] (inactive)	–

Compound	cytotoxicity	Potency
c1cc(C(c2ccc(OCC3CO3)cc2)C(c2ccc(OCC3CO3)cc2)c2ccc(OCC3CO3)cc2)ccc1OCC1CO1 (stereo not given)	–	inactive
CCCCC(CC)COC(=O)CC(C(=O)OCC(CC)CCCC)S(=O)(=O)O (stereo not given)	–	inactive
Cc1c2oc3c(C)ccc(C(=O)N[C@@H]4C(=O)N[C@H](C(C)C)C(=O)N5CCC[C@H]5C(=O)N(C)CC(=O)N(C)[C@@H](C(C)C)C(=O)O[C@@H]4C)c3nc-2c(C(=O)N[C@@H]2C(=O)N[C@H](C(C)C)C(=O)N3CCC[C@H]3C(=O)N(C)CC(=O)N(C)[C@@H](C(C)C)C(=O)O[C@@H]2C)c(N)c1=O (I: T[dV]P[Sar][NMeV] / II: T[dV]P[Sar][NMeV]; ester I:1-I:C, II:1-II:C; linker I:N-II:N via Actinocin(9to1))	–	inactive
Oc1c(Cl)cc(Cl)cc1Sc1cc(Cl)cc(Cl)c1O	–	inactive and 27.5 µM (active)
CNC1(C)C2CCC(C2)C1(C)C (stereo not given)	2.14% [at 35.3 µM] (inactive)	–
C=CS(=O)(=O)O	-0.215% (inactive)	–
CC(C)(O)CCC(C)(C)O	-2% (inactive)	–
CC1COc2c(N3CCN(C)CC3)c(F)cc3c(=O)c(C(=O)O)cn1c23 (stereo not given)	1.53% [at 35.3 µM] (inactive)	–
CCCCCCCCCCCCCCCCCl	1.64% [at 15.8 µM] (inactive)	–
O=C(O)c1cc(Cl)cc(Cl)c1	7.66% (inactive)	–
Clc1ccc2c(c1)C(N1CCNCC1)=Nc1ccccc1O2	–	inactive
NNCCc1ccccc1	–	inactive
Cc1occc(=O)c1OC(=O)C(C)C	0.986% (inactive)	–
CC(C)CCOC(=O)c1ccc(N(C)C)cc1	0.985% [at 35.3 µM] (inactive)	–
CN(C)c1ccc(C(=C2C=CC(=[N+](C)C)C=C2)c2ccccc2)cc1	–	inactive
NC12CC3CC(CC(C3)C1)C2	-7.59% [at 35.3 µM] (inactive)	–
CCCCOCCOC(=O)c1ccccc1C(=O)OCCOCCCC	–	inactive
O=C1Nc2ccccc2C1(c1ccc(O)cc1)c1ccc(O)cc1	–	inactive
c1ccc2c(c1)-c1cccc3c1c-2cc1ccccc13	–	inactive
Cc1ccc(S(=O)(=O)Oc2ccc(N=Nc3ccc(-c4ccc(N=Nc5c(O)ccc6cc(S(=O)(=O)O)cc(S(=O)(=O)O)c56)c(C)c4)cc3C)cc2)cc1	–	inactive
